Source: PubChem BioAssay
Rows were chosen to be rich in hits. Some 17% of all compounds tested hit in one or more screens of this group.
ClpP mod: qHTS Assay for Activators of ClpP. ATP-dependent Clp protease proteolytic subunit (Bacillus subtilis (strain 168)), P80244. purified B. subtilis ClpP, FRET peptide cleavage, 20 min. Potency, µM (doses to about 57.5 µM). hit rate 1.9% among 340,000. AID 651965, 2013; active = well fitted falling curve with a large enough effect; inconclusive = small, poorly fitted or top-dose-only effect; inactive = no such curve, though single readings can be large or run the other way; also: the source files actives as falling curves though it sought activators and does not explain the sign; nearly all actives have a fitted effect of over 65% in size
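Purified B. subtilis ClpP, 10 microg/mL final in Tris/HCl pH8 with KCl, BSA, glycerol and Tween-20, cleaved an Abz/nitrotyrosine-quenched decapeptide. Fluorescence (ex 320, em 430) was read at 0 and 20 min at room temperature. Delta was normalized to 5.8 microM ADEP and DMSO/no-enzyme controls.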
DT40 TDP1 no CPT: qHTS for Inhibitors of human tyrosyl-DNA phosphodiesterase 1 (TDP1): qHTS in cells in absence of CPT. DT40 Tdp1-/- hTDP1 cells, no CPT, ATP luminescence, 48 h. Potency, µM (titrated, usually from 46.2 µM), hits mostly inhibitors. hit rate 15% among 420,000; also: nearly all actives have a fitted effect of over 55% in size
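Cells were dispensed at 400 per well, compounds added by pin tool, plates incubated ≥48 hr at 37 °C, then CellTiter-Glo added for 30 min at room temperature before luminescence reading. Line: DT40 Tdp1-/- complemented with hTDP1; camptothecin omitted.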
TDP1 inh: blocks human tyrosyl-DNA phosphodiesterase 1; hit rate 0.28% among 350,000; Q9NUW8; Potency, µM (series often up to 130 µM), most hits filed as inhibitors; recombinant TDP1, AlphaScreen DNA substrate cleavage; also: nearly all actives have a fitted effect of over 40% in size
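Signal: AlphaScreen proximity between streptavidin donor and anti-FITC acceptor beads on intact substrate. Reaction: Tdp1 1 nM, substrate 15 nM final, 5 min RT after 15 min compound preincubation.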
TDP1 cell CPT: growth inhibition of DT40 Tdp1-/-;hTDP1 cells with camptothecin (screen for TDP1 inhibitors); chicken DT40 Tdp1-/-;hTDP1 cells + 20 nM CPT, ATP luminescence, 48 h; Potency, µM (series often up to 46.2 µM), hits mostly inhibitors; hit rate 12% among 420,000; AID 686979; also: nearly all actives have a fitted effect of over 55% in size
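Chicken DT40 Tdp1-/- cells stably complemented with human TDP1 were seeded at 400 cells/well in medium containing 20 nM camptothecin, exposed to pin-transferred compounds, and grown at 37 °C for at least 48 hr. Viability was read as ATP luminescence.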
Numbers stand for hits; . = inactive; ? = inconclusive; / = no result given; [ ] = dose if it differs, or a comment. Unless noted, calls follow the shape of the dose curve; as a rule, active = well fitted curve in the direction sought with a large enough effect; inconclusive = small, poorly fitted or top-dose-only effect, or another doubt; inactive = no such curve, though single readings can be large; an effect the other way counts as inactive or inconclusive.

SMILES	ClpP mod	DT40 TDP1 no CPT	TDP1 inh	TDP1 cell CPT
CN(C)c1ccc(NC(=S)c2ccc3ccccc3n2)cc1	.	?	.	?
CCn1cc2nc(SCC(=O)Nc3ccc(C)cc3)n(Cc3ccc(C)cc3)c(=O)c2n1	.	13µM	.	21µM
Cc1ccc(OCC(=O)Nc2cccc(S(=O)(=O)N3CCCC3)c2)cc1C	.	?	/	.
OC(c1ccccc1)(c1nc(-c2cccc(F)c2)cs1)C(F)(F)F (configuration not stated)	.	?	/	?
CC(=O)C1=C(c2ccc(Cl)c(Cl)c2)N(C(C)=O)n2cnnc2S1	.	2.91µM	.	2.59µM
Cc1nc(CN2CCN(Cc3nc(C(c4ccccc4)c4ccccc4)no3)CC2)cs1	/	10µM	.	7.3µM
O=C(NCc1cccc(Br)c1)C1CC2Cn3c(nc4ccccc43)C2N1Cc1ccccc1 (configuration not stated)	.	18.4µM	/	18.4µM
Cc1ccc(N(C)C(=O)Cn2cc(S(=O)(=O)N3CCCC3)c(S(=O)(=O)N3CCCC3)c2)cc1	.	.	.	.
CC(=O)CC(=O)NC(=NC1CCCCC1)Nc1nc(C)cc(C)n1	.	?	.	?
COC(=O)c1sccc1NC(=O)Nc1cccc(F)c1	/	.	.	.
O=C(NCc1ccc(F)cc1)c1cc(C2CCCN(S(=O)(=O)c3ccccc3)C2)on1 (configuration not stated)	.	16µM	/	?
COCCN(C)C(=O)c1cnn(-c2nccc(-c3cc(C)sc3C)n2)c1C	/	.	/	.[9.04 µM]
COc1cccc([C@H](O)Cn2cc(-c3cccc(CON=C(C)C)c3)nn2)c1	/	/	.[21 µM]	/
COc1ccc(S(=O)(=O)N2CCOCC2)cc1NC(=O)c1ccc2c(c1)OCO2	.	.	.	.
CCCCCCNC(=O)c1cc(S(=O)(=O)N2CCc3ccccc32)ccc1F	.	?	/	?
C/C(=N/NC(=O)c1ccncc1)c1cc2ccc(O)cc2oc1=O	31.6µM	.	.	.
CCOC(=O)c1noc2nc(C)n(CC(=O)Nc3cc(Cl)ccc3OC)c(=O)c12	.	.	.	.
COc1ccc(O)c(CN2CCCC(N3CCN(c4ccc(F)cc4)CC3)C2)c1 (configuration not stated)	.	?	/	?
O=C(NCC(=O)N1CCN(C/C=C/c2ccccc2)CC1)c1ccc(OC(F)F)cc1	.	15µM	.	?
CCOc1ccccc1N(C)C(=O)c1c2c(nc3ccccc13)C(=O)N(C1CCCCC1)C2	.	?	.	16µM
CC(=O)Nc1ccc(S(=O)(=O)N2CCCC2C(=O)Nc2ccc3c(c2)OCCO3)cc1 (configuration not stated)	/	.	.	.
COc1cccc(C(NC(C)=O)c2nc(-c3cccc(F)c3)cs2)c1 (configuration not stated)	.	.	/	.
S=C(c1ccc(-c2cc(Cl)ccc2Cl)o1)N1CCCCC1	.	?	.	?
CSc1ccc(CN2CCC(CO)(Cc3ccc(Cl)cc3)CC2)cc1	/	18µM	.	?
Cc1onc(-c2c(Cl)cccc2Cl)c1NC(=O)N1CCSCC1	.	.	.	.
SMILES	ClpP mod	DT40 TDP1 no CPT	TDP1 inh	TDP1 cell CPT
N#Cc1sc2nccc(Nc3ccccc3)c2c1N	/	2.06µM	/	?
CCOC(=O)C(C)(C)N(Cc1ccccc1C)S(=O)(=O)c1ccc(Cl)c([N+](=O)[O-])c1	.	11.6µM	.	?
Cc1cc2c(cc1S(=O)(=O)Nc1cccc(Cl)c1C)OCCN2C	.	18.4µM	.	?
C=C(c1ccc2nc(NC(=O)OC)[nH]c2c1)c1cccs1	.	0.82µM	/	0.73µM
Cc1cc(Nc2ccccc2)nc(-c2ccccc2O)n1	.	?	.	16.4µM
CC(C)(C)NC(=O)c1cccc(NC(=O)c2ccco2)c1	.	.	.	.
COc1ccc(CCNC(=O)COC(=O)/C=C/c2ccc(OC)cc2OC)cc1	.	?	.	?
CO/N=C\CC(=O)Nc1ccc(Cl)cc1Cl	/	20.6µM	.	11.6µM
C=C1C(=O)[C@]23C[C@H]1CCC2[C@@]1(C)C(C[C@@H]3O)[C@](C)(C(=O)OC)CC[C@@H]1OC(C)=O (some centres not stated)	.	0.92µM	/	0.82µM
OCCNc1ncnc2ccc(Br)cc12	.	6.5µM	.	?
CC(C)N1CCC1(C)C(=O)Nc1nc2ccccc2[nH]1 (configuration not stated)	.	.	/	.
c1ccc(-c2cc(-c3ccc(N4CCOCC4)cc3)nc3ccccc23)cc1	.	.	/	.
Cc1c(C)[n+](=O)c(C)c(C)n1[O-]	/	.	/	.
O=C(NCC(F)(F)F)c1ccc(S(=O)(=O)N2CCN(C(=O)C3CCCO3)CC2)cc1 (configuration not stated)	.	.	.	.
Cc1ccc2cccc(OCC(=O)NCc3ccco3)c2n1	.	.	.	.
CCC1CN(C(=O)N2CCC(C(=O)NCc3ccc(OC)cc3OC)CC2)c2cc(C)ccc2O1 (configuration not stated)	.	18µM	.	?
CSc1ccc(C(O)c2ncc(-c3ccccc3F)[nH]2)cc1 (configuration not stated)	.	?	/	29.1µM
O=C(NCc1cccc(Cl)c1)c1c2c(nc3ccccc13)C(=O)N(C1CCCCC1)C2	.	10µM	.	15µM
Brc1cccc(CNCCSc2nnnn2-c2ccccc2)c1	.	.	.	.
O=C(/C=C\Nc1ccccc1Br)c1ccc2c(c1)OCO2	/	?	.	.
Cc1nc2cnc(N(C)C)nc2n(CCc2ccccc2)c1=O	/	8.2µM	/	5.17µM
COc1ccc(/C=N/OCC(=O)N=Nc2c(O)[nH]c3ccc(Br)cc23)cc1OC	/	23µM	.	26µM
Cc1cc(S(=O)(=O)c2ccc(Cl)cc2)nc(S(=O)(=O)c2ccc(Cl)cc2)c1C#N	.	0.651µM	/	0.651µM
COC(=O)c1ccc(NC(=O)c2c(NCc3ccc(OC)c(OC)c3)sc3c2CCCC3)cc1	.	5.2µM	.	2.9µM
N#CC(c1ccc(F)cc1)c1ccc(C(=O)c2ccc(F)cc2)cc1 (configuration not stated)	.	21µM	.	?
SMILES	ClpP mod	DT40 TDP1 no CPT	TDP1 inh	TDP1 cell CPT
CCOC(=O)c1c(Nc2cccc(C)c2)nnc(-c2ccccc2)c1-c1ccccc1	.	16.4µM	/	?
O=C(COC(=O)c1ccc2ccccc2n1)Nc1cccc(S(=O)(=O)NC2=NCCCCC2)c1	.	.	.	.
CCc1ccc(CNC(=O)Cn2c(-c3cccs3)cc3cc(F)ccc32)cc1	.	?	.	?
Cc1ccc(C2=NCN(c3ccc(C(=O)O)cc3)C(=S)N2)cc1	/	/	.	/
O=C(Nc1ccccc1C(=O)NCc1ccco1)Nc1cccc2ccccc12	.	12µM	.	21µM
Cc1cc(C)nc(Sc2nc(Nc3ccccc3)nc(Sc3nc(C)cc(C)n3)n2)n1	.	29.1µM	.	.
Cc1ccc(S(=O)(=O)N2CCN(c3nc(-c4cccs4)nc4cccnc34)CC2)cc1	?	?	/	10µM
